Data from ChEMBL document CHEMBL3988442, “University of Dundee, Small-Polar-MMV Screening Library” (2021).
Hit rate of the full screen: of about 48,000 compounds, about 13,000 (27%) showed an effect of 50% or more. The list shows a part of the results.

Tested on: Wolbachia pipientis
Experiment: Anti-Wolbachia Cell-Based Screen
Format: functional
Parameters: scale not given: in the data most compounds retested in dose-response had high values
Conditions: 5 µM

SMILES | Percent Effect [%]
Cc1ccsc1C(=O)N1CCC2(CC(C(=O)N(C)C(C)C)=NO2)C1 (stereo unspecified) | 115.3
N#Cc1ccc(C(=O)N2CCC3(CC2)C(=O)Nc2ccccc23)cn1 | -3.857
O=C(c1ccc[nH]1)N1Cc2nccn2CC(COc2cccnc2)C1 (stereo unspecified) | 86.9
CCN1CCN(C(=O)c2cc(NC(=O)c3ccccc3)n(C)n2)CC1 | 93.08
Cc1occc1C(=O)N1CCCC2(CCN(c3ccccc3)C2=O)C1 (stereo unspecified) | 4.886
COc1cccc(N2CCC(CNCc3cccc(C#N)c3)C2)c1 (stereo unspecified) | 82.37
CC(C)CNC(=O)c1ccc2nnc(C3CCN(S(C)(=O)=O)C3)n2c1 (stereo unspecified) | -4.952
Cc1nc(CN2CCN(C(=O)CCC(=O)c3ccccc3)CC2)no1 | 17.55
CCN1Cc2nc(OC)c(CNC(=O)CCC3CCCC3)cc2C1=O | 102.4
COCCCC1(CO)CCCN(C(=O)c2cnc(C3CC3)nc2)C1 (stereo unspecified) | -3.858
Cc1cnn(CC2CN(Cc3nc(-c4ccoc4)no3)CCO2)c1 (stereo unspecified) | -0.2172
CC(C)C(Sc1nnnn1-c1ccccc1)C(=O)NCc1cccnc1 (stereo unspecified) | -6.711
CCc1ccc(C(=O)O)cc1S(=O)(=O)N(C)c1cccc(C)c1 | -14.76
CN(C)c1cc2c(nn1)CCN(C(=O)c1cc3ccccc3[nH]c1=O)C2 | 4.124
COc1cc(C(C)=O)ccc1OCC(=O)c1cccn1C | 70.23
COCC(=O)N1CCCC(c2nc(N)ncc2-c2cccc(F)c2)C1 (stereo unspecified) | 111.1
CCc1nnc2n1CCN(C(=O)CN(C)C1CC1)C2 | 84.19
COCCCn1ccc(NC2CCOCC2)n1 | 12.54
Cc1nc(CCC(N)=O)cc(C2CCCN2S(C)(=O)=O)n1 (stereo unspecified) | 118
CC(Oc1cccc(F)c1)C(=O)N(CC(N)=O)C1CCCC1 (stereo unspecified) | -28.68
CCOCc1cccc(NC(=O)C2COCCO2)c1 (stereo unspecified) | 8.112
Cc1nnc(N2C[C@@H]3CCCO[C@@H]3[C@H](N(C)C)C2)s1 | -8.785
Cn1ccc(NC2CCN(C3CC3)C2=O)n1 (stereo unspecified) | -4.974
C[C@@H]1CN(c2ccc3c(Cl)ccnc3c2F)CC(C(N)=O)O1 (stereo partly specified) | -9.196
CNc1nccc(-c2cnc3sc(C)c(C)n3c2=O)n1 | 88.7
CC(C)c1ncc2c(n1)CN(Cc1nc(Cc3ccccc3)no1)CC2 | -0.3417

SMILES | Percent Effect [%]
Cn1cc(C2CCCN2C(=O)CCn2ccc3ccccc32)cn1 (stereo unspecified) | 20.59
CNC(=O)[C@@]12CCCN(c3ncccn3)[C@@H]1CN(c1ncc(C)cn1)C2 | -6.772
COc1ccc(F)cc1S(=O)(=O)NCC(O)c1sccc1C (stereo unspecified) | 28.76
CCN(CC1CCCO1)S(=O)(=O)N1CCCCCC1 (stereo unspecified) | 99.13
CN1CC[C@]2(CN(Cc3cccs3)C[C@H]2c2ccccc2)C1=O | -2.755
O=C(C(c1ccccc1)N1CCc2cncnc2C1)N1CCCCC1 (stereo unspecified) | -0.8294
CCCc1nn(Cc2csc(CC)n2)c(=O)o1 | 0.8831
COc1cccc(-n2nnc(C(=O)N3CCNC(=O)C3)c2C)c1 | 2.603
Cn1cc(C[C@H]2[C@H](N3CCOCC3)CCN2C2CCOCC2)cn1.O=C(O)C(F)(F)F.O=C(O)C(F)(F)F | -4.511
COCCN1C(=O)C2(CCC(C(=O)Nc3ccccn3)CC2)N=C1C (stereo unspecified) | 12.9
O=C1NC[C@@]2(C(=O)O)CN(Cc3cccc(Oc4ccccc4)c3)C[C@@H]12 | -29.67
CC(C)Oc1ccc(CN2CCC(c3n[nH]c4ncccc34)CC2)cc1 | 97.82
OC(CNCCn1cccn1)COc1ccc(Br)cc1 (stereo unspecified) | 2.37
CNC(=O)NC(=O)CN1CCN(CC2CC2)c2ccccc21 | 5.416
CCCSc1nc(N)c(NC(=O)c2ccc(OC)c(OC)c2)c(=O)[nH]1 | -5.573
Cc1cc(C)n(-c2ccc(C(=O)NCc3cncn3CC(C)C)cc2)n1 | -4.296
CCNC(=O)[C@@H]1CCCN1C1(C(=O)NC)CCC1.Cl | 0.1969
O=S(=O)(c1ccc(F)cc1)N1CCCCC1c1cc[nH]n1 (stereo unspecified) | 93.21
Cc1cc(C)c2c(c1)NC(=O)C2CC(=O)O (stereo unspecified) | 18.62
Cc1noc(CCCC(=O)N(CC2CCOC2)C2CC2)n1 (stereo unspecified) | -3.8
O=C1CC(NCc2ccc(Cl)s2)CN1Cc1cccc(F)c1 (stereo unspecified) | 20.87
Cc1nc(CN2CCc3ncnc(-c4ccncc4)c3CC2)cs1.O=C(O)C(F)(F)F.O=C(O)C(F)(F)F | -2.21
Cc1ccc(C)c(CC(=O)NC2CCCS(=O)(=O)C2)c1 (stereo unspecified) | -8.397
CCOc1ccc(Cl)c(C(=O)N2CCN(C(=O)c3ccoc3C)CC2)n1 | -0.3279
COc1ccc(C(CO)NC(=O)Nc2cccc(F)c2)cc1 (stereo unspecified) | -21.51
